# Bioassay records deposited in PubChem by National Center for Advancing Translational Sciences (NCATS).
# Vaccinia Venus = inhibitors of vaccinia virus (Venus reporter) | Vaccinia virus Venus reporter expression, fluorescence | Potency, µM (highest dose often 36.5 µM), without a hit: top-dose activity change, negative = inhibition, most hits filed as inhibitors | 330,000 tested, 0.46% active | AID 720580; calls by dose curve; tested in A549 cells; also: potency is read from the fitted curve at half-maximal effect; nearly all actives have a fitted effect of over 30% in size
# VACV mCherry inh = vaccinia inhibition (mCherry reporter); Vaccinia virus mCherry reporter infection, fluorescence; Potency, µM (titrated, usually from 36.5 µM), for the others: top-dose activity change, negative = inhibition, usual class: inhibitors; 310,000 tested, 0.63% active; calls by dose curve; tested in A549 cells; also: potency is read from the fitted curve at half-maximal effect; nearly all actives have a fitted effect of over 35% in size
# HCV inhibitor = blocks hepatitis C virus; Huh7.5.1 HCVcc-Cre infection, luciferase reporter, 44 h; Potency, µM (titrated, usually from 41.8 µM), without a hit: at the top dose activity change, negative = inhibition, usual class: inhibitors; 340,000 tested, 3.4% active; AID 651820; active = well fitted inhibition curve with a large enough effect; inconclusive = small, poorly fitted or top-dose-only effect, or another doubt; inactive = no such curve, though single readings can be large or run the other way; also: potency is read from the fitted curve at half-maximal effect
#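 1,000 cells/well; 4 h culture; + compound; + HCVcc-Cre (~0.5 moi); 44 h; luciferase substrate, RT 15 min; read 15 sec.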
# LASV entry inh = inhibitors of Lassa virus binding or cell entry; 300,000 tested, 1.2% active; Potency, µM (highest dose often 37.9 µM), inactives show at the highest dose activity change, negative = inhibition, hits mostly inhibitors; Lassa virus pseudotype entry inhibition, cell reporter; calls by dose curve; tested in HEK293 cells; also: potency is read from the fitted curve at half-maximal effect; nearly all actives have a fitted effect of over 50% in size
# MARV entry inh = Marburg virus entry inhibition; 300,000 tested, 1.8% active; Potency, µM (highest dose often 37.8 µM), for inactives: top-dose activity change, negative = inhibition, most hits filed as inhibitors; Marburg virus pseudotyped entry inhibition, cell reporter; calls by dose curve; tested in HEK293 cells; also: potency is read from the fitted curve at half-maximal effect
# HCMV inh = inhibitors of human cytomegalovirus. 410,000 tested, 4.5% active. HFF cells, HCMV-luciferase reporter, 72 h; stronger effect = lower value. activity change, negative = inhibition, % at 57.5 µM; in the data active = activity change below about -60%; inconclusive = no clear call, values can overlap the other calls; inactive = above about -39%
#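 HFF cells seeded 16 h at 37C, treated with compounds, infected with luciferase-reporter HCMV at MOI 1 PFU/cell; luciferase read at 72 h post infection, normalized to buffer-only and Salinomycin controls.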
# * marks the source's active call; other numbers are inactive results; i = inactive; u = inconclusive; x = no result shown; ! = not confirmed by another sample; [ ] = remark or other dose. A selection: hits, their analogues and other compounds. The true share with any hit is near 7.8%. % is scaled to controls: 0 for no effect and ±100 for the full control effect.
SMILES,Vaccinia Venus,VACV mCherry inh,HCV inhibitor,LASV entry inh,MARV entry inh,HCMV inh
Cc1cccn2c(=O)c(/C=C(\C#N)c3nc4ccccc4n3C)c(Oc3ccc(Cl)cc3)nc12,5%,-1%,x,-15%[46.1 µM],u,-2
Cc1ccccc1C(=O)OCc1cc(=O)n2nc(C(C)C)sc2n1,-8%[7.34 µM],-10%[7.34 µM],x,u,x,-1
CN(CC(=O)Nc1ccc(Cl)cc1)C(=O)c1sccc1-c1ccccc1,x,x,13µM*,x,x,0
O=C(NC(CSSCC(NC(=O)c1ccccc1)C(=O)O)C(=O)O)c1ccccc1 (stereo not drawn),0%,-3%,1.6µM*,x,x,-18
COc1ccc(S(=O)(=O)N(CC(=O)NCc2ccco2)c2ccccc2OC)cc1,12%,i,-19%,0%[46.1 µM],0%[46.1 µM],-65*
Cc1nn(-c2nc3ccccc3[nH]2)c(=O)c2ccccc12,-20%,i,14%,u,u,-91*
C/C(=N\NC(=O)c1cc(C2CC2)nc2ccccc12)c1ccc(O)cc1O,-24%,u,6.3µM*,u,u,-61*
Cc1ccc(S(=O)(=O)N2CCN(c3c([N+](=O)[O-])cc(C(F)(F)F)cc3[N+](=O)[O-])CC2)cc1,-14%,i,-7%,-19%,9%,-20
COc1cccc([C@H]2Oc3ccc(OC)cc3C(=NO[C@@H](C)c3cn([C@H](CO)Cc4ccccc4)nn3)[C@H]2O)c1,x,x,x,x,5%[14.2 µM],x
COc1ccc(Cl)cc1-c1noc([C@@H]2O[C@H](CO)[C@H](O)[C@H](O)[C@H]2O)n1,-4%,21%,x,x,x,-73*
CC(Oc1ccc2c(-c3ccccc3)cc(=O)oc2c1)C(=O)NCc1ccccn1 (stereo not drawn),-3%,-8%,25µM*,x,x,-34
C/C(=N\Nc1cc(-c2ccccc2)nc(-c2ccccc2)n1)c1ccc(O)c(C)c1,u,0%,3.5µM*,11%,u,-64*
CCCCCCCCCCCCCCCC(O)C(N)CO (stereo not drawn),-10%,i,0%[8.37 µM],7%,31%,-98*
O=c1c2nncn2ccn1-c1ccc(F)c(F)c1,5%,-5%,x,16%[46.1 µM],11%[46.1 µM],3
COc1ccc(C(=O)Nn2c(SCC(=O)NCc3ccco3)nc3ccccc3c2=O)cc1,-6%,-8%,-15%,1µM*,0.4µM*,-73*
CCCn1c(N)c(C(=O)CSc2ncc(C(F)(F)F)cc2Cl)c(=O)[nH]c1=O,-7%,-6%,-9%,3.2µM*,u,-35
Cc1cccc(C(=O)Nc2ccc(C(=O)OCc3cc(=O)n4nc(C5CC5)sc4n3)cc2)c1,u,u,x,3.2µM*,x,-10
CCOc1ccc(-n2c(C)c(C(=O)O)c3cc(OC)ccc32)cc1,-7%,i,2%,u,6.3µM*,u
CCc1ccc2nc(N(CCN(CC)CC)C(=O)c3ccco3)sc2c1,-12%,-23%,x,-4%[46.1 µM],x,-4
CC(C)CCNC(=O)c1cc(Sc2ccc(F)cc2F)nc2ccccc12,-16%,-6%,x,-17%[46.1 µM],x,-2
COc1ccc(CCNC(=O)c2cnn3c2NC(=C2CC2)C=C3C(F)F)cc1OC,-27%,-7%,x,x,x,x
COc1ccc(-n2cc(CNCC3CC(=O)N(C4CC4)C3)c(-c3ccccc3Cl)n2)cc1 (stereo not drawn),-14%,-13%,-6%,u,11µM*,3
COC(=O)c1c(OCc2ccccn2)cc(=O)n2c1CCN(Cc1ccc3c(c1)CCCN3C)CC2,-8%,-15%,x,x,x,x
CCc1ccc(CC2S/C(=C(\C#N)C(C)=O)NC2=O)cc1 (stereo not drawn),x,x,2%,5.8µM*,u,-90*
COc1cc(/C=C/C(=O)c2ccc(F)cc2)cc(OC)c1OC,-9%,0%,u,u,u,-112*
Nc1nonc1-c1nc2ccccc2n1CC(=O)Nc1cccc(Cl)c1Cl,2%,-9%,x,u,x,-5
CNC(=O)CN(c1ccc(Oc2ccccc2)cc1)S(=O)(=O)c1ccc(C)cc1,-13%,i,x,7.1µM*,-15%,-2
CC(=O)N1c2ccc(S(=O)(=O)NCC3CCC(C(=O)NC(C)(C)C)CC3)cc2CC1C (stereo not drawn),-5%,-1%,x,0%[46.1 µM],x,7
O=C(Nc1ccccc1)c1ccc2c(c1)OCCO2,-17%,i,-7%,u,u,21
